The nature of test [1]: NCI Yeast Anticancer Drug Screen. Data for the rad50 strain (AID 155).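 Further: 0% = growth of vehicle-only cultures of the same strain.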 The conditions noted are these: S. cerevisiae rad50 strain growth inhibition, hits give high values. A digest of the protocol: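 Yeast carrying a defined DNA repair defect were exposed to test compounds, and growth was compared with vehicle-treated controls to give percent inhibition.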
The nature of test [2]: NCI Yeast Anticancer Drug Screen. Data for the mec2-1 strain (AID 157). The conditions noted are these: S. cerevisiae mec2-1 strain, hits give high values. A digest of the protocol: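 Strain: mec2-1 (DNA repair/cell cycle alteration). Compound exposure, then growth measured; inhibition expressed relative to vehicle.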
The nature of test [3]: NCI Yeast Anticancer Drug Screen. Data for the sgs1 mgt1 strain (AID 161).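 Further: 0% = growth of cultures given vehicle only.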 As to conditions: S. cerevisiae sgs1 mgt1 strain, hits give high values. A digest of the protocol:
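Read-out: growth inhibition vs vehicle controls. Cells: mutant yeast strain deficient in DNA damage repair.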

Test [4] in a line: NCI Yeast Anticancer Drug Screen. Data for the cln2 rad14 strain (AID 165).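 Further: 0% = growth equal to vehicle treated cultures.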 The conditions noted are these: S. cerevisiae cln2 rad14 strain, hits give high values. The essentials:
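Compounds are applied to the cln2 rad14 yeast strain, and growth is then compared with that of vehicle-treated cultures to give inhibition.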

Test [5] can be described thus: NCI Yeast Anticancer Drug Screen. Data for the bub3 strain (AID 167). The conditions noted are these: S. cerevisiae bub3 mutant strain, hits give high values. The essentials:
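Compounds were applied to a genetically altered yeast strain carrying a cell-cycle control defect. Growth inhibition was scored against vehicle-treated controls.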

Test [6] is described as follows: NCI Yeast Anticancer Drug Screen. Data for the mlh1 rad18 strain (AID 175). As to conditions: S. cerevisiae mlh1 rad18 strain growth inhibition, hits give high values. The essentials: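 Read-out is yeast growth inhibition, calculated against vehicle-only controls. The compound was applied to a strain engineered with DNA damage repair alterations.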
[7] abbreviates: at 5.0 µM (retest, dose inferred, filed as 0.5).
Setting [8] is: at 50.0 µM (retest, dose inferred, filed as 5.0).

About 79,000 compounds went through this panel and 15% of them were active in at least one assay; those are over-represented in the sample as a whole. A number with no mark means an inactive call. Activity calls are given as the source filed them. No stated cut-off is given here; in the data, active means growth inhibition above about 70%; inactive means the rest.

`O=C1OC(OC/C(Br)=C(/Br)COC2OC(=O)C(Cl)=C2Cl)C(Cl)=C1Cl` (configuration not stated): the growth inhibition in test [1] (setting [7]) is 93% (active); in test [1] (setting [8]), 99% (active); in test [1] (at 50.0 µM), 99.2% (active); in test [2] (setting [7]), 64%; in test [2] (setting [8]), 99% (active); in test [2] (at 50.0 µM), 99.4% (active). Further, the growth inhibition in test [3] (setting [7]) was 97% (active); in test [3] (setting [8]), 100% (active); in test [3] (at 50.0 µM), 98.9% (active); in test [4] (setting [7]), 71% (active); in test [4] (setting [8]), 98% (active); in test [4] (at 50.0 µM) it was 97.3% (active). Moreover, the growth inhibition in test [5] (setting [7]) is 84% (active); in test [5] (setting [8]) it was 99% (active); in test [5] (at 50.0 µM) it was 98.8% (active); in test [6] (setting [7]), 97% (active); in test [6] (setting [8]), 99% (active); in test [6] (at 50.0 µM), 98.7% (active).

On to `O=C(O)c1c2c(cc3c1CC1(Cc4ccccc4C1=O)C3)CCC2` (configuration not stated), for which the growth inhibition is 7% in test [1] (setting [7]); 7% in test [1] (setting [8]); 81.2% (active) in test [1] (at 50.0 µM); 21% in test [2] (setting [7]); 21% in test [2] (setting [8]); 89% (active) in test [2] (at 50.0 µM). Also, the growth inhibition in test [3] (setting [7]) is 20%; in test [3] (setting [8]), 20%; in test [3] (at 50.0 µM) it was 84.8% (active); in test [4] (setting [7]) it was -10%; in test [4] (setting [8]), -10%; in test [4] (at 50.0 µM) it was 84.2% (active). Also, the growth inhibition was 16% in test [5] (setting [7]); 16% in test [5] (setting [8]); 84.2% (active) in test [5] (at 50.0 µM); 24% in test [6] (setting [7]); 24% in test [6] (setting [8]); 77.9% (active) in test [6] (at 50.0 µM).

Consider `Cc1cc(N)c2cc(NC(=O)Nc3ccc4nc(C)cc(N)c4c3)ccc2n1`, for which the growth inhibition was 100% (active) in test [1] (setting [7]); 100% (active) in test [1] (setting [8]); 99% (active) in test [1] (at 50.0 µM); 100% (active) in test [2] (setting [7]); 99% (active) in test [2] (setting [8]); 99% (active) in test [2] (at 50.0 µM). For the same compound, the growth inhibition in test [3] (setting [7]) was 99% (active); in test [3] (setting [8]), 67%; in test [3] (at 50.0 µM), 99% (active); in test [4] (setting [7]), 99% (active); in test [4] (setting [8]), 100% (active); in test [4] (at 50.0 µM), 95.3% (active). For the same compound, the growth inhibition in test [5] (setting [7]) was 99% (active); in test [5] (setting [8]), 99% (active); in test [5] (at 50.0 µM) it was 98.7% (active); in test [6] (setting [7]), 99% (active); in test [6] (setting [8]), 99% (active); in test [6] (at 50.0 µM) it was 98.5% (active).

Consider `CN1CCN(C2=C(Cl)C3(OCCS3)C(F)(F)C2(F)F)CC1` (configuration not stated), for which the growth inhibition in test [1] (setting [7]) is -1%; in test [1] (setting [8]) it was -42%; in test [1] (at 50.0 µM), 34.1%; in test [2] (setting [7]) it was 26%; in test [2] (setting [8]), 53%; in test [2] (at 50.0 µM) it was 34.2%. Also, the growth inhibition in test [3] (setting [7]) is 15%; in test [3] (setting [8]) it was 58%; in test [3] (at 50.0 µM), 53.7%; in test [4] (setting [7]), 1%; in test [4] (setting [8]), 29%; in test [4] (at 50.0 µM), 49.2%. The growth inhibition in test [5] (setting [7]) is 5%; in test [5] (setting [8]) it was 22%; in test [5] (at 50.0 µM), 39.9%; in test [6] (setting [7]), 20%; in test [6] (setting [8]) it was 68%; in test [6] (at 50.0 µM), 48.1%.

Consider `Cc1ccc(Nc2nc3c(s2)C(=O)c2ccccc2C3=O)cc1`, for which the growth inhibition is 37% in test [1] (setting [7]); 97% (active) in test [1] (setting [8]); 98.2% (active) in test [1] (at 50.0 µM); 61% in test [2] (setting [7]); 98% (active) in test [2] (setting [8]); 98.8% (active) in test [2] (at 50.0 µM). Besides, the growth inhibition is 34% in test [3] (setting [7]); 98% (active) in test [3] (setting [8]); 98.7% (active) in test [3] (at 50.0 µM); 3% in test [4] (setting [7]); 96% (active) in test [4] (setting [8]); 97.8% (active) in test [4] (at 50.0 µM). Besides, the growth inhibition in test [5] (setting [7]) is 91% (active); in test [5] (setting [8]), 97% (active); in test [5] (at 50.0 µM), 98.7% (active); in test [6] (setting [7]), 61%; in test [6] (setting [8]), 97% (active); in test [6] (at 50.0 µM), 97.7% (active).

`O=C(OCC1CCCO1)N(c1ccccc1)c1ccccc1` (configuration not stated): the growth inhibition in test [1] (setting [7]) was 12%; in test [1] (setting [8]), -5%; in test [1] (at 50.0 µM), 23.1%; in test [2] (setting [7]), 15%; in test [2] (setting [8]), 21%; in test [2] (at 50.0 µM) it was 24.3%. In addition, the growth inhibition in test [3] (setting [7]) was 18%; in test [3] (setting [8]), 20%; in test [3] (at 50.0 µM) it was 46.9%; in test [4] (setting [7]), 30%; in test [4] (setting [8]), 21%; in test [4] (at 50.0 µM), -11.4%. Also, the growth inhibition in test [5] (setting [7]) is 0%; in test [5] (setting [8]) it was 16%; in test [5] (at 50.0 µM), 2%; in test [6] (setting [7]), 16%; in test [6] (setting [8]), 40%; in test [6] (at 50.0 µM), 37.7%.

On to `CC(=O)OC1CCC(C(C)(C)C)C(C)C1` (configuration not stated), for which the growth inhibition is 3% in test [1] (setting [7]); 43% in test [1] (setting [8]); 11.4% in test [1] (at 50.0 µM); 5% in test [2] (setting [7]); 70% (active) in test [2] (setting [8]); 45.5% in test [2] (at 50.0 µM). The growth inhibition in test [3] (setting [7]) was 6%; in test [3] (setting [8]) it was 42%; in test [3] (at 50.0 µM), 43.4%; in test [4] (setting [7]), 2%; in test [4] (setting [8]), 68%; in test [4] (at 50.0 µM), 9.55%. Moreover, the growth inhibition in test [5] (setting [7]) was -4%; in test [5] (setting [8]) it was 67%; in test [5] (at 50.0 µM) it was 32.9%; in test [6] (setting [7]), 3%; in test [6] (setting [8]) it was 47%; in test [6] (at 50.0 µM), 29.5%.

`O=S(=O)(c1cc(Br)ccc1O)c1cc(Br)ccc1O`: the growth inhibition is 94% (active) in test [1] (setting [7]); 99% (active) in test [1] (setting [8]); 99.8% (active) in test [1] (at 50.0 µM); 99% (active) in test [2] (setting [7]); 100% (active) in test [2] (setting [8]); 99.8% (active) in test [2] (at 50.0 µM). Moreover, the growth inhibition in test [3] (setting [7]) is 89% (active); in test [3] (setting [8]) it was 99% (active); in test [3] (at 50.0 µM), 99.8% (active); in test [4] (setting [7]) it was 99% (active); in test [4] (setting [8]), 100% (active); in test [4] (at 50.0 µM) it was 99.5% (active). Also, the growth inhibition is 99% (active) in test [5] (setting [7]); 100% (active) in test [5] (setting [8]); 99.7% (active) in test [5] (at 50.0 µM); 98% (active) in test [6] (setting [7]); 99% (active) in test [6] (setting [8]); 99.5% (active) in test [6] (at 50.0 µM).

On to `O=C(/C=C/c1cc(O)c(O)cc1O)OCCc1ccccc1`, for which the growth inhibition in test [1] (setting [7]) is 17%; in test [1] (setting [8]), 50%; in test [1] (at 50.0 µM), 47.1%; in test [2] (setting [7]), 16%; in test [2] (setting [8]), 61%; in test [2] (at 50.0 µM) it was 75.5% (active). Moreover, the growth inhibition in test [3] (setting [7]) was 20%; in test [3] (setting [8]), 64%; in test [3] (at 50.0 µM), 69.8%; in test [4] (setting [7]) it was 32%; in test [4] (setting [8]), 33%; in test [4] (at 50.0 µM) it was 53.7%. Moreover, the growth inhibition in test [5] (setting [7]) is 25%; in test [5] (setting [8]), 68%; in test [5] (at 50.0 µM) it was 66%; in test [6] (setting [7]) it was 21%; in test [6] (setting [8]), 75% (active); in test [6] (at 50.0 µM) it was 68.5%.
